Experimental data: PubChem BioAssay AID1159580 (chemical genetic matrix, 2015)
Among all 5,500 compounds or so, about 2,000 (36%) were called active. Inconclusive results (about 18%) are left out. Cut-off read from the data, not from the text of the source: active = normalized growth mostly below about 0.91 (no sharp cut-off); inconclusive = no clear call, values can overlap the other calls; inactive = mostly above about 0.92. This is one part of the list.

Assay: chemical genetic growth profiling, strain panel (AID 1159580);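 note: tested at 20 µM; growth read once vehicle control cultures reached saturation at 30 °C; 1 = growth at the plate median or of vehicle wells; lower values mean less growth of the strain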
Details: S. cerevisiae deletion strains, growth OD

Measured: normalized growth

CN1c2ccccc2C(C)(C)C12C=Cc1cc(O)ccc1O2 (stereo unspecified)
inactive: locus YAR019C, strain CDC15, active compounds read low 0.981 | locus YBL105C, strain PKC1, active compounds read low 0.981 | locus YBR135W, strain CKS1, active compounds read low 0.977 | locus YBR136W, strain MEC1, active compounds read low 0.981 | locus YBR160W, strain CDC28, active compounds read low 0.984 | locus YDL017W, strain CDC7, active compounds read low 0.974 | locus YDL028C, strain MPS1, active compounds read low 0.979 | locus YDL101C, strain DUN1, active compounds read low 0.975 | locus YDL108W, strain KIN28, active compounds read low 0.974 | locus YDL132W, strain cdc53, active compounds read low 0.977 | locus YDL214C, strain PRR2, active compounds read low 0.986 | locus YDR052C, strain DBF4, active compounds read low 0.982 | locus YDR054C, strain cdc34, active compounds read low 0.97 | locus YDR226W, strain ADK1, active compounds read low 0.972 | locus YDR477W, strain SNF1, active compounds read low 0.971 | locus YER123W, strain YCK3, active compounds read low 0.987 | locus YER133W, strain GLC7, active compounds read low 0.974 | locus YFL009W, strain cdc4, active compounds read low 0.968 | locus YFL029C, strain CAK1, active compounds read low 0.978 | locus YFR003C, strain YPI1, active compounds read low 0.976 | locus YFR019W, strain FAB1, active compounds read low 0.993 | locus YFR028C, strain CDC14, active compounds read low 0.976 | locus YGR040W, strain KSS1, active compounds read low 0.972 | locus YGR052W, strain FMP48, active compounds read low 1.01 | locus YGR092W, strain DBF2, active compounds read low 0.996 | locus YHR030C, strain SLT2, active compounds read low 0.897 | locus YHR079C, strain IRE1, active compounds read low 1.01 | locus YHR082C, strain KSP1, active compounds read low 1.06 | locus YHR205W, strain SCH9, active compounds read low 0.985 | locus YIL147C, strain SLN1, active compounds read low 0.978 | locus YJL095W, strain BCK1, active compounds read low 1.01 | locus YJL128C, strain PBS2, active compounds read low 0.942 | locus YJL157C, strain FAR1, active compounds read low 0.978 | locus YJR016C, strain ILV3, active compounds read low 0.968 | locus YJR066W, strain TOR1 (second series), active compounds read low 0.965 | locus YJR066W, strain TOR1, active compounds read low 1.08 | locus YKL048C, strain ELM1, active compounds read low 0.975 | locus YKL067W, strain YNK1, active compounds read low 0.975 | locus YKL101W, strain HSL1, active compounds read low 0.962 | locus YKL193C, strain SDS22, active compounds read low 0.973 | locus YKL203C, strain TOR2, active compounds read low 1.05 | locus YLR113W, strain HOG1, active compounds read low 0.891 | locus YLR133W, strain CKI1, active compounds read low 0.984 | locus YLR403W, strain SFP1, active compounds read low 1.01 | locus YML070W, strain DAK1, active compounds read low 0.978 | locus YMR001C, strain CDC5, active compounds read low 0.971 | locus YMR205C, strain PFK2 (second series), active compounds read low 0.991 | locus YMR277W, strain FCP1, active compounds read low 0.973 | locus YNL006W, strain LST8, active compounds read low 0.978 | locus YNL020C, strain ARK1, active compounds read low 0.982 | locus YNL161W, strain CBK1, active compounds read low 0.973 | locus YNL183C, strain NPR1, active compounds read low 1.08 | locus YNL207W, strain RIO2, active compounds read low 0.974 | locus YNL222W, strain SSU72, active compounds read low 0.986 | locus YNL307C, strain MCK1 (second series), active compounds read low 0.978 | locus YOL078W, strain AVO1, active compounds read low 0.975 | locus YOL136C, strain PFK27, active compounds read low 0.991 | locus YOR061W, strain CKA2, active compounds read low 0.993 | locus YOR119C, strain RIO1, active compounds read low 1.05 | locus YOR231W, strain MKK1, active compounds read low 1.02 | locus YOR329C, strain SCD5, active compounds read low 0.985 | locus YPL031C, strain PHO85, active compounds read low 0.962 | locus YPL153C, strain RAD53, active compounds read low 0.958 | locus YPL204W, strain HRR25, active compounds read low 0.943 | locus YPL209C, strain IPL1, active compounds read low 0.974 | locus YPL256C, strain CLN2, active compounds read low 0.899 | locus YPR025C, strain CCL1, active compounds read low 0.993 | locus YPR106W, strain ISR1, active compounds read low 0.984 | locus YPR111W, strain DBF20, active compounds read low 0.977 | strain NNK1, active compounds read low 0.989 | strain TSCII, active compounds read low 0.978
